Results as given in PubChem BioAssay.
Active and inactive are the calls of the source. The rule behind the calls is not given here.

Each compound was assayed against Protein kinase 7 (PK7), Plasmodium falciparum 3D7 (PF3D7_0213400) (UniProt Q7YTF7) (assay: inhibition of Plasmodium PK7 catalytic activity – biochemical, TCAMS antimalarial set, Kinase-Glo luminescence (AID 1159587)). Details: recombinant PfPK7, Kinase-Glo ATP depletion luminescence.
Sequence of Protein kinase 7 (PK7), Plasmodium falciparum 3D7 (PF3D7_0213400) (Q7YTF7 1-343): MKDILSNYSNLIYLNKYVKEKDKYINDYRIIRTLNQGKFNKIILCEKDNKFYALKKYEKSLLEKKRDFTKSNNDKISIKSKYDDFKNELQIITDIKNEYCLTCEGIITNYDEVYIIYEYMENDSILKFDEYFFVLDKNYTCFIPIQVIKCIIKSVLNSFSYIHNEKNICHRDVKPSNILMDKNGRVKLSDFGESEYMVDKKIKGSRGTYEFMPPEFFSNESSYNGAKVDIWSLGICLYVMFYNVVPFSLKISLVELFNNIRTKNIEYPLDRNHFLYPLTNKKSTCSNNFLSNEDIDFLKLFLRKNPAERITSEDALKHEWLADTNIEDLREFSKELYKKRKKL

outcome, inactive:
Cc1nc(-c2cccc(NCc3ccccc3)c2)[nH]c1C
CS(=O)(=O)NCCCNCc1ccc(-c2cccc(-c3nc4ccc(F)cc4[nH]3)c2)cc1
C=CCNc1cc(-c2ccccn2)nc(-c2ccccn2)n1
O=C(Nc1cccc(C(F)(F)F)c1)c1ccc(S(=O)(=O)NCC2CCCN2CC2CCCCC2)cc1 (centres undefined)
Cc1cc(CN2CCC(Nc3ncc(-c4ccsc4)c4nc(C(F)(F)F)ccc34)CC2)no1
Oc1cccc2ccc(Nc3ccccn3)nc12
C=C[C@]1(C)C[C@@H](OC(=O)c2cncn(COC)c2=O)[C@]2(C)[C@H](C)CC[C@]3(CCC(=O)[C@H]32)[C@@H](C)[C@@H]1O
Cc1cc(C(=O)CN2C(=O)NC3(CCOc4ccccc43)C2=O)c(C)n1Cc1ccc(F)cc1 (centres undefined)
CCCN(CCC)CCCOc1ccc(C(=O)c2c(-c3ccc(OCCCN(CCC)CCC)cc3)oc3ccc(Cl)cc23)cc1
CCN(CC)C(=NCCCCCCN=C(/N=C(\N)Nc1ccc(Cl)c(Cl)c1)N(CC)CC)/N=C(\N)Nc1ccc(Cl)c(Cl)c1
COc1ccc(CNc2nc(NCc3ccc(C(F)(F)F)cc3)c3cc(OC)c(OC)cc3n2)cc1OC
COc1ccc2nccc(N3CCC(O)(CCNCc4ccc5c(n4)NC(=O)CS5)CC3)c2n1
COc1cc(Cc2cnc(N)nc2N)cc(OCCCOc2ccccc2)c1OC
CC1CCCC(NCc2c(O)ccc3ccccc23)C1 (centres undefined)
COc1ccc2nc3cc(Cl)ccc3c(NCc3ccccc3)c2c1
COc1cc2nc(C)nc(Nc3ccc(Oc4ccccc4)cc3)c2cc1OC
O=C(NCc1ccc(F)cc1)Nc1cccc(-c2ccc(-c3nc4ccc(F)cc4[nH]3)cc2)c1
CC1N=C(N)N=C(N)N1OCc1cccc2ccccc12 (centres undefined)
O=C(Nc1ccc2c(c1)CCNCC2)Nc1ccc2ccccc2c1
O=C(C=Cc1ccc(Cl)c(Cl)c1)NCCCCCN1CCC(CCNC(=O)c2cccc3ccccc23)CC1
C(=NNc1ccnc2ccccc12)c1ccncc1
COc1cc2c(cc1S(=O)(=O)c1ccc(NC(=O)c3cccc(C(F)(F)F)c3)cc1)CCN(C)CC2
CC(=O)C1=NN(c2ccc(C)cc2)C(c2cccs2)N1c1ccccc1 (centres undefined)
CCNc1cc(C(=O)N[C@@H](Cc2ccccc2)[C@H](O)CNC(C)(C)c2cccc(OC)c2)cc(N2CCCC2=O)c1
COc1cc(Cc2cnc(N)nc2N)cc(OCCCCCC(N)=O)c1OC
CS(=O)(=O)NCCCNCc1ccc(-c2ccc(-c3nc4ccc(C(F)(F)F)cc4[nH]3)cc2)cc1
O=C(Cc1cccs1)NC(CCCN1CCC(Oc2cccc(Cl)c2)CC1)c1ccc(Cl)c(Cl)c1 (centres undefined)
COc1ccc(-c2cnc(N)c(-c3nc4ccc(Br)cc4[nH]3)c2)cc1
Cc1ccc(F)c(NC(=O)c2c(-c3c(F)cccc3Cl)noc2C)c1
COc1ccc(CNc2nccc3ccc(-c4ccc5nccn5c4)cc23)cc1
CN(C)C(=O)CCCn1c(CNCCCNc2cc(=O)c3ccccc3[nH]2)cc2c(Cl)cc(Cl)cc21
CN1CCc2cc(NS(=O)(=O)c3ccc(-c4ccc(Cl)s4)cc3)c(N3CCCCC3)cc2CC1
Cc1ccc(C(C#N)c2ccc3c(C(F)(F)F)cc(C(F)(F)F)nc3n2)cc1 (centres undefined)
CN(C)CCNCc1ncsc1-c1ccc2c(Nc3ccc(F)cc3Cl)ccnc2c1
O=C(/C=C/c1ccc(Cl)c(Cl)c1)N1CCC(CNCc2cccc3cc[nH]c23)CC1
CC(=O)Nc1ccc(OCCCCN(Cc2ccccc2C(F)(F)F)c2ccc(C(F)(F)F)c(C#N)c2)c(Cl)c1
CS(=O)(=O)N(c1cccc(F)c1)c1cc(C(=O)N[C@@H](Cc2ccccc2)[C@H](O)CNCc2cccc(C(F)(F)F)c2)cc(N2CCCC2=O)c1
CCCCOC(=O)C1=C(C)NC2=C(C(=O)CC(c3ccc(OC)c(OC)c3)C2)C1c1ccc(O)cc1 (centres undefined)
Cc1nn(-c2ccccc2)nc1C(=O)N(Cc1ccc(-c2ccc(CNCCc3ccc(S(C)(=O)=O)cc3)cn2)cc1)C(C)CN(C)C (centres undefined)
